Laboratory results: PubChem BioAssay (NCATS)
Results filed as inconclusive are left out. Active and inactive are the calls of the source. Calls follow the shape of the full dose curve. Peptide text beside a SMILES is read from it.

Assay: qHTS Assay for Lipid Storage Modulators (AID 1519); as to activity change, negative = inhibition: % is scaled to controls: 0 for no effect and ±100 for the full control effect
Details: Drosophila S3 cells, BODIPY lipid droplet/cell ratio, laser cytometry, cells loaded with oleic acid
Text: NIH Molecular Libraries Probe Production Centers Network [MLPCN]
NIH Chemical Genomics Center [NCGC]
Assay Submitter (PI): Beller, Mathias; Max-Planck-Institut fur Biophysikalische Chemie
NCGC Assay Overview: Storing lipids as a reservoir for energy or the anabolism of elementary metabolites is a common feature of probably all cells and is conserved from bacteria to humans. The universal cellular lipid storage organelle is the so-called lipid storage droplet (LD). Although ubiquitous, LDs share a simple structure composed of a hydrophobic core that harbors the storage lipids, which is shielded by a droplet-specific phospholipid monolayer to which proteins are attached. The current model of LD biogenesis involves an incorporation of the lipid core into the membrane leaflets of the endoplasmic reticulum (ER) followed by a subsequent budding-like maturation of a LD, which ultimately pinches off. Once released, LD volume can increase by localized lipogenesis or fusion of existing droplets. Storage lipids are re-mobilized enzymatically by lipase activity. Lipase regulation in the adipocyte is heavily studied and involves multiple components including catecholamine signaling, the LD-associated proteins Perilipin and comparative gene identification-58 (CGI-58) and at least two lipases named hormone sensitive lipase (HSL) and adipocyte triglyceride lipase (ATGL). LD regulation outside of the adipocyte is poorly understood and only few components are known. However, there is an urgent need to learn more about ectopic fat depots as mislocalized storage of lipids, for example in the liver or muscle, is an eminent health problem associated with insulin resistance or the metabolic syndrome. We developed a laser-scanning cytometer assay to enable 1,536-well screening and combined the results of the small molecules screen with an RNAi database based on lipid storage.
NCGC Assay Protocol Summary:
We dispensed 4 uL of cells at 1.25 x 10^6 cells/mL into LoBase Aurora COC 1,536-well plates (black walled, clear bottom) with a bottle-valve solenoid-based dispenser (Aurora) to obtain 5,000 cells/well. Triacsin C (Sigma-Aldrich T-4540), an inhibitor of long-chain fatty acyl CoA synthetase that blocks synthesis of triglycerides, was used as a positive control for lipid under-storage. A total of 23 nL of compound solution of different concentrations were transferred to the assay plates using a Kalypsys pin tool equipped with a 1,536-pin array containing 10-nL slotted pins (FP1S10, 0.457-mm diameter, 50.8 mm long; V&P Scientific). One microliter of oleic acid (400 uM) was added, and the plate was lidded with stainless steel rubber gasket lined lids containing pinholes. […] Fluorescence was detected by excitation of the fluorophores with a 488-nm laser on an Acumen Explorer (TTP Lab Tech). The total intensity in channel 1 (500-530 nm) reflected lipid droplet accumulation. […] The ratio of the total intensity in PMT channel 1 over total intensity of channel 3 was also calculated. Percent activity was computed relative to an internal control (100% inhibited lipid droplet deposition due to the presence of 20 uM Triacsin C), which was added to 32 wells/plate.

[1] = measured here: cell count channel max response
[2] = measured here: lipid channel max response

Row | SMILES | activity change, negative = inhibition (at 25.7 µM (top of the series)) | max response [1] [%] | max response [2] [%] | activity change, negative = inhibition (at 57.5 µM (top of the series))
1 | C=N[C@H](C(=O)N[C@@H]1C(=O)N2[C@@H]1SC(C)(C)[C@@H]2C(=O)O)c1ccccc1 | -2.09% (inactive) | -2.49 | -4.08 | 
2 | O=C(/C=C\c1ccc(O)c(O)c1)O[C@@H]1C[C@](O)(C(=O)O)C[C@@H](O)[C@@H]1O | 2.29% (inactive) | 1.17 | 3.23 | 
3 | CC[C@H]1NC(=O)c2cc(S(N)(=O)=O)c(Cl)cc2N1 | -1.77% (inactive) | 0.892 | -1.37 | 
4 | C[C@@H]1OC(OC2C(OC3CC[C@@]4(C)C5CC=C6C7CC(C)(C)CC[C@@]7(C(=O)O)CCC6(C)C5(C)CCC4[C@]3(C)CO)OCC(O)C2O)C(O)C(O)C1O (some centres not stated) |  | 9.24 | 14.3 | 3.66% (inactive)
5 | CC(=O)C1CCC2C3CC(C)C4=CC(=O)CC[C@@]4(C)C3C(O)C[C@@]12C (some centres not stated) |  | 8.18 | 24.3 | 8.05% (inactive)
6 | CC(C)C1=CC2=CC[C@@H]3[C@](C)(CO)CCC[C@]3(C)C2CC1 (some centres not stated) |  | 10.4 | 14.9 | 1.89% (inactive)
7 | CC1(C)CC2/C(CO)=C/C=C/[C@](C)(O)CC[C@]21O (some centres not stated) |  | 22.8 | 29.9 | 4.24% (inactive)
8 | O=C(O)C1(O)C[C@H](O)C(O)[C@@H](O)C1 (some centres not stated) |  | -6.02 | -7.19 | -0.572% (inactive)
9 | O=C(Cc1ccccc1)NO |  | 2.32 | 5.58 | 4.41% (inactive)
10 | CCCCCCCCCCCCCCC(C(=O)OC)C(O)(CC(=O)OC)C(=O)OC (configuration not stated) |  | -1.14 | -26.9 | -24% (inactive)
11 | CC(=O)OC1CCC2(C)C(=CC=C3C2CCC2(C)C3CCC2C(C)/C=C/C(C)C(C)C)C1(C)C (configuration not stated) |  | 12.2 | 14.9 | 1.79% (inactive)
12 | COc1ccc(-c2cc(=O)c3c(O)c(OC)c(O[C@@H]4OC(COC5OC(C)C(O)C(O)[C@@H]5O)C(O)C(O)C4O)cc3o2)cc1 (some centres not stated) |  | 13.3 | 15.5 | 4.35% (inactive)
13 | Cn1c(=O)[nH]c2nc[nH]c2c1=O |  | 14 | 22.4 | 5.61% (inactive)
14 | CC(C)CC(NC(=O)CN)C(=O)NC(Cc1ccccc1)C(=O)O (stereo not drawn) (H-Gly-Leu-Phe-OH; configuration not given here) |  | 3.97 | 11.6 | 6.28% (inactive)
